TRPM1 prom inh – MITF TRPM1 promoter inhibition in SK-MEL-5 cells | inhibition, % at 12.5 µM | 0.83% of 330,000 active | SK-MEL-5 TRPM1 promoter luciferase, 24 h | AID 488899;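 active means mean inhibition across replicates of 60% or more, whatever share of single replicates reaches that level; inconclusive means some that reach 60%, reason not given; inactive means mean inhibition across replicates below 60%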
PGC1a acetyl inh – modulators of PGC1a acetylation. inhibition, % at 15.6 µM. AID 651687. 0.17% of 350,000 active. U2OS PGC1a acetylation, AlphaScreen anti-acetyl-lysine; with virally co-expressed GCN5 acetyltransferase;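 active means every replicate shows inhibition of at least 40%; inconclusive means mean inhibition at least 40% but some replicate below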;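 further: 0% = neutral control wells and 100% = positive control wells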
EWS-Fli inh – inhibitors of EWS/Fli oncoprotein transcriptional activity; A673 NR0B1-luciferase reporter, viability-normalised; inhibition, % at 12.6 µM; 0.67% of 350,000 active; AID 651661;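 active means mean inhibition of at least 50% after viability correction, with every replicate also passing that limit; inconclusive means mean reaches 50% but only one of two replicates passes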;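 further: firefly luciferase signal divided by Alamar Blue viability fluorescence both relative to DMSO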
EBV LMP1 NFkB – inhibitors of Epstein-Barr LMP1-induced NF-kappaB reporter; LMP1-induced NF-kappaB luciferase reporter cells, luminescence; inhibition, % at 12.5 µM; 0.69% of 350,000 active; in the data active means inhibition above about 41%; inconclusive means no clear call, values can overlap the other calls;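 further: 0% = neutral control wells and 100% = reference inhibitor control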
PAX8 reporter – inhibitors of PAX8 transcriptional activity in RMG-I cells | RMG-I TPO-luciferase reporter, SteadyGlo, 24 h | inhibition, % at 12.6 µM | 1.2% of 360,000 active | AID 652154;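 active means mean replicate inhibition at least 60% with every replicate also reaching 60%; inconclusive means only one of the two criteria is met; inactive means mean below 60% and not all replicates reaching 60%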;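 further: luciferase light reporting Pax8 driven TPO promoter activity; plate controls were median of neutral control wells for no effect and mitoxantrone controls for full effect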
LGR2 inh – Drosophila LGR2 receptor signaling inhibition; HEK293 LGR2, CRE-luciferase, bursicon-stimulated, 4 h; inhibition, % at 9.99 µM; 0.35% of 380,000 active; AID 720647;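 active means drop in luminescence signal, shown as inhibition above about 50% in the replicate tests, limit read from the data, passing the limit was not always enough; inconclusive means probably only some replicates passing the limit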;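 further: agonist challenge used bursicon conditioned medium at about half maximal strength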
* = called active by the depositor; ? = inconclusive; . = no result given; ! = not active in a repeat. In the library only some 2.2% were active in any assay of this set; here they are far more common.

SMILES | TRPM1 prom inh | PGC1a acetyl inh | EWS-Fli inh | EBV LMP1 NFkB | PAX8 reporter | LGR2 inh
c1ccc2c(c1)CCCC2C1=NCCN1 (centres undefined) | 1 | -6 | -3 | 79* | 11 | .
CCOC(=O)c1ccc2ncc(C(=O)OCC)c(Nc3ccc(N4CCOCC4)cc3)c2c1 | 12 | . | -6 | -18 | 9 | 55*
C[C@H]1CN([C@@H](C)CO)S(=O)(=O)c2ccc(C#Cc3ccccc3F)cc2O[C@@H]1CN(C)CC1CCOCC1 | . | -1 | -3 | . | 90* | -9
Cc1noc(C)c1NC(=O)NCC[C@H]1CC[C@H](NC(=O)c2ccccc2)[C@@H](CO)O1 | . | 6 | -2 | . | -2 | 2
CCN1CCN(Cc2ccc(NC(=O)c3ccc(C)c(NC(=O)C(=O)c4c[nH]c5ccccc45)c3)cc2C(F)(F)F)CC1 | 82* | 2 | 59*! | 43*! | 101* | 19
Cc1cccc(-c2noc(CCC(=O)NCc3ccco3)n2)c1 | 3 | 16 | -20 | -2 | . | .
COc1ccc(NC(=O)/C(Cl)=C(/Cl)S(=O)(=O)Cc2ccc(C)cc2)cn1 | 94* | 59 | . | 87* | . | .
O=C(Oc1c(CN2CCOCC2)cc(Cl)c2cccnc12)c1cccs1 | 69* | 22 | 27 | 4 | 71* | 12
Cc1noc(C)c1S(=O)(=O)Nc1ccc2c(c1)C(=O)N([C@@H](C)CO)C[C@H](C)[C@@H](CN(C)Cc1ccc(C(F)(F)F)cc1)OCCCC[C@@H](C)O2 | . | -2 | . | . | 72* | -7
CC(C)C(=O)NC(c1ccco1)c1ccc2cccnc2c1O (centres undefined) | 76* | 16 | . | 21 | . | ?
COc1ccccc1NC(=O)N(C)C[C@H]1Oc2ncc(Br)cc2C(=O)N([C@H](C)CO)C[C@@H]1C | . | -8 | 4 | . | . | 2
C#CCOCCOCCOCCNc1nc(N2CCN(C(=O)CCCCCCCCCCNC(=O)[C@H](CCC(=O)O)n3cc(CCCCCN)nn3)CC2)nc(N2CCN(C(=O)CCCCCCCCCCNC(=O)[C@@H]([C@H](C)O)n3cc(C)nn3)CC2)n1 | 8 | -2 | . | 0 | . | .
COc1ccc(S(=O)(=O)N(C)C[C@H]2OCCCC[C@@H](C)Oc3ccc(NC(=O)Nc4ccc(C(F)(F)F)cc4)cc3C(=O)N([C@@H](C)CO)C[C@@H]2C)cc1 | . | 11 | 63* | . | 55 | 8
COc1ccc(C(=O)N/C(=C/c2cccs2)C(=O)NC(C)(C)C)cc1OC | -1 | 67* | -76 | 5 | -13 | 0
CCNC(=O)[C@@H]1[C@@H](CO)[C@@H]2Cn3c(ccc(-c4cccc(C(=O)N(C)C)c4)c3=O)[C@H]1N2 | . | 4 | -2 | . | . | -9
COc1ccc2[nH]cc(CCNC(C)=O)c2c1 | -2 | -8 | -7 | 4 | -5 | -15
C=CCOc1ccc(NC(=O)C(=O)NCCCn2ccnc2)cc1 | 3 | 18 | . | -11 | . | -10
CC(C)NC(=O)N(C)C[C@H]1OCCCC[C@@H](C)Oc2ccc(NC(=O)Nc3ccc(C(F)(F)F)cc3)cc2C(=O)N([C@@H](C)CO)C[C@H]1C | . | -7 | -6 | . | 89* | 15
CCN(CC)CCNC1=NCCn2c1cc1cc(OC)ccc12 | -8 | -25 | . | -18 | -3 | .
CCOC(=O)N1CCC(Nc2c(-c3ccc(C)c(C)c3)c(=O)c2=O)CC1 | -5 | 4 | . | 53* | 16 | .
O=C(N/N=C/c1cc(Cl)ccc1O)c1ccncc1 | 62* | 9 | 16 | -2 | 66* | -18
Cc1ccc(S(=O)(=O)N2CCCCC2CCNC(=O)C(=O)NCc2ccccc2)cc1 (centres undefined) | 25 | . | ? | -4 | 53 | -2
O=C(Cn1cnc2c(NCc3ccccc3)ncnc21)NCc1ccc2c(c1)OCO2 | 5 | 1 | 14 | -1 | 0 | -12
O=C(/C=C/c1ccccc1)Nc1cc(NC(=O)/C=C/c2ccccc2)cc(C(=O)O)c1 | 18 | -4 | 25 | 8 | 14 | 30
CCOC(=O)Nc1ccc2c(c1)N(C(=O)CCN1CCOCC1)c1ccccc1S2 | -1 | 9 | -1 | -4 | -7 | -43
c1ccc(COc2ccc(OCCCCN3CCCC3)cc2)cc1 | -5 | . | . | 3 | -75 | 8
CCCCCCc1cc2cc(C(=O)Nc3ccccc3)c(=O)oc2cc1O | 72* | 4 | . | -1 | . | 41
COc1ccc(O)c(C(=O)CC(=O)c2ccc(F)cc2)c1 | 19 | -1 | . | 29 | . | 75*
O=c1cc(-c2ccco2)oc2c1ccc1ccccc12 | -10 | 11 | . | -3 | -1 | .

Source: PubChem BioAssay
